Bioassay records from PubChem.
HP1b chromo inh = blocks HP1-beta chromodomain binding to methylated histone tails; P83916; AlphaScreen HP1-beta / biotin-H3K9me3 peptide binding; Potency, µM (doses to about 114 µM), for inactives: top-dose activity change, negative = inhibition, most hits filed as inhibitors; actives 0.56% (n = 390,000); also: potency is read from the fitted curve at half-maximal effect; nearly all actives have a fitted effect of over 70% in size
Target sequence (P83916 whole entry, looked up): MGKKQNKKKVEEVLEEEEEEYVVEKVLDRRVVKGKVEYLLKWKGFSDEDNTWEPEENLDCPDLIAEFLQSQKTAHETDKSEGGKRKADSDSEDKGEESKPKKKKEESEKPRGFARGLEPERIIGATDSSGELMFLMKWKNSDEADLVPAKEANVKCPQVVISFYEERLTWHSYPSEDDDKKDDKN
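AlphaScreen: HP1-beta (50 nM) preformed 30 min with biotin-H3(1-18)K9me3 peptide (50 nM) in PBS pH 7.4, 0.01% Tween-20. Compound added for 30 min at RT, then streptavidin donor/nickel chelate acceptor beads (10 ug/mL) for 30 min.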
JMJD2A Tudor = blocks the human JMJD2A Tudor domain. AlphaScreen JMJD2A-Tudor / H3K4me3 peptide binding. Potency, µM (titrated, usually from 114 µM), for inactives: top-dose activity change, negative = inhibition, hits mostly inhibitors. actives 4.4% (n = 390,000); also: potency is read from the fitted curve at half-maximal effect; % is scaled to controls: 0 for no effect and ±100 for the full control effect; nearly all actives have a fitted effect of over 50% in size
CtBP-E1A inh = blocks the CtBP interaction with E1A; AlphaScreen GST-E1A/His-CtBP binding, 1536-well; hits give low values; activity change, % (test concentration not listed); actives 0.49% (n = 340,000); AID 651724; in the data active = activity change below about -65%; inconclusive = mostly about -30% to -63%; also: % is scaled to controls: 0 for no effect and ±100 for the full control effect
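Homogeneous bead-based format: GST-tagged E1A captured on glutathione donor beads, His-tagged CtBP on nickel acceptor beads; compounds precede bead addition by 2 h at 37 °C.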
Six1-Eya2 inh = Six1/Eya2 interaction inhibition; AlphaScreen GST-Six1/His-Eya2 binding, biochemical; hits give low values; actives 0.56% (n = 360,000); Q15475+O00167; AID 651725; activity change, % (test concentration not listed); in the data active = activity change below about -65%; inconclusive = mostly about -30% to -63%; also: % is scaled to controls: 0 for no effect and ±100 for the full control effect
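AlphaScreen luminescence read after one hour at 37 °C in darkness. Pin-transferred compounds met GST-Six1 and His-Eya2 protein (5X stock 250 nM/500 nM) plus glutathione donor and Ni-chelate acceptor beads (5X, 50 ug/mL).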
BAZ2B block = blocks human BAZ2B; Q9UIF8; AlphaScreen BAZ2B-H3K14Ac peptide displacement; Potency, µM (top dose mostly 114 µM), without a hit: at the top dose activity change, negative = inhibition, hits mostly inhibitors; actives 4.4% (n = 360,000); AID 504333; also: potency is read from the fitted curve at half-maximal effect; % is scaled to controls: 0 for no effect and ±100 for the full control effect; nearly all actives have a fitted effect of over 60% in size
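In this displacement format the biotinylated H3(5-23) peptide acetylated at Lys14 serves as ligand at 50 nM, with BAZ2B at 50 nM in PBS pH 7.4 containing 0.01% Tween-20. Donor and acceptor beads are 10 ug/mL final.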
G9a block = inhibitors of human histone lysine methyltransferase G9a. G9a H3K9 monomethylation, AlphaScreen, 2 h. Q96KQ7. actives 8.8% (n = 350,000). Potency, µM (doses to about 102 µM), without a hit: top-dose activity, negative = inhibition, usual class: inhibitors; also: potency is read from the fitted curve at half-maximal effect; % is scaled to controls: 0 for no effect and ±100 for the full control effect; nearly all actives have a fitted effect of over 75% in size
Target sequence (Q96KQ7 913-1193 limits assumed): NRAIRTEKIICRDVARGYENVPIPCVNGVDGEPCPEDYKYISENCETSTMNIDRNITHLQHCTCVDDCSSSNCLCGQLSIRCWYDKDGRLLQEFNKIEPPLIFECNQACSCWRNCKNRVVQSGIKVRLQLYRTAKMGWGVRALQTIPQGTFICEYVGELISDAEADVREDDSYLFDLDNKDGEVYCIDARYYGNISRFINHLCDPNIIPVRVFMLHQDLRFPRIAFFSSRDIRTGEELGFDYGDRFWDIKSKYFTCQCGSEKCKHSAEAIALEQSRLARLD
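Step 1: enzyme (final 20 nM) with compound, 15 min RT. Step 2: substrate peptide 500 nM and SAM 20 uM, 2 h RT. Step 3: anti-H3K9me1 antibody and AlphaScreen beads, 10 min, then plate read.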
Starred values were filed as active, the others as inactive; ? = inconclusive; / = no result shown; ! = not active in a repeat; [ ] = another dose, or the depositor's remark. A selection: hits, their analogues and other compounds. The true share with any hit is near 10%. Unless noted, calls follow the shape of the dose curve; as a rule, active = well fitted inhibition curve with a large enough effect; inconclusive = small, poorly fitted or top-dose-only effect; inactive = no such curve, though single readings can be large or run the other way.

SMILES	HP1b chromo inh	JMJD2A Tudor	CtBP-E1A inh	Six1-Eya2 inh	BAZ2B block	G9a block
CCOC(=O)CCCc1cc[c]([Sb](=[O])([OH])[OH])cc1	1.26µM*	0.708µM*	/	/	/	/
Cn1cc(/C=C2\C(=O)NC(=O)N(c3ccccc3)C2=O)c2ccccc21	137.4%	-31.5%	-13.4	15.7	-21.3%	-1.1%
CCOc1ccc(CN(CCc2ccc3c(c2)OCO3)Cc2cccc(C)c2)cc1	?	22.4µM*	/	/	?	0.891µM*
O=C(O)CCC(=O)NCCC1=c2ccccc2=N/C1=C\c1c(O)n(Cc2ccc(F)cc2)c(=S)[nH]c1=O	31.6µM*	31.6µM*	-17.7	-13.3	31.6µM*	/
CCN(Cc1ccc(Cl)nc1)/C(=C/[N+](=O)[O-])NC	/	/	/	/	/	-20.0%[12.7 µM]
O=C(O)c1ccccc1SSc1ccccc1C(=O)O	55.8%	2.3%	-7.6	-22.9	-4.0%	28.2µM*
CCN(CC)c1ccc(CC2C(=O)N(C)C(=O)N(C)C2=O)cc1	?	44.7µM*	-2.0	-23.7	44.7µM*	12.6µM*
O=C1NC(=O)C(=Cc2cc([N+](=O)[O-])ccc2N2CCCCC2)C(=O)N1	24.3%	-20.3%	1.6	-3.4	-12.3%	10.0%[59 µM]
O=C1NC(=O)N(c2cccc(Cl)c2)C(=O)/C1=C\c1ccc(Sc2nc3ccccc3[nH]2)o1	?	35.5µM*	2.6	?	35.5µM*	3.16µM*
CC(C)CCOP(=O)(c1ccc(N(C)C)cc1)C(O)c1ccc(Cl)cc1Cl (configuration not stated)	?	?	-3.9	-13.9	?	?
CC(C)N(Cc1ccccc1)C(=O)CCS(=O)(=O)c1ccc2c(c1)oc(=O)n2C	51.0%	-4.1%	-3.5	2.6	-18.8%	70.8µM*
CCCN1CCCC2Cc3nc(N)ncc3CC21 (configuration not stated)	/	/	/	/	/	-7.3%[59 µM]
COc1ccc2c3c1O[C@H]1[C@@H](O)C=C[C@H]4C(C2)NCCC341 (some centres not stated)	/	/	/	/	/	12.9%[59 µM]
CC(C)[C@H](NC(=O)[C@H](CCC(=O)O)NC(=O)[C@H](Cc1ccccc1)NC(=O)[C@H](C)NC(=O)[C@@H](N)Cc1ccc(O)cc1)C(=O)N[C@H](C(=O)NCC(N)=O)C(C)C	/	/	/	/	/	26.9%[59 µM]
c1ccc(CCNCc2ccccc2)cc1	14.8%	-9.0%	-1.8	9.9	2.8%	5.7%
CSc1ncc(/C=C2/C(=O)NC(=O)N(c3ccc(C(C)C)cc3)C2=O)cn1	-15.1%	?	1.8	4.3	-11.9%	7.94µM*
O=[N+]([O-])/C=C/c1c(Cl)cccc1Cl	3.0%	39.8µM*	-2.0	-6.8	/	/
CCn1ccnc1CN1CCCC(C(=O)c2cc(F)ccc2OC)C1 (configuration not stated)	-10.8%	-20.8%	1.6	4.8	-38.6%	7.08µM*
Cc1ccc(-n2c(C)cc(/C=C3/C(=O)NC(=O)N(C)C3=O)c2C)cc1	57.8%	-22.8%	/	10.7	-4.5%	?
CCOc1ccc(CN(CCc2ccc3c(c2)OCO3)Cc2ccc(CC)cc2)cc1	-21.5%	22.4µM*	/	/	70.8µM*	?
CN1CC(C(=O)c2ccc([N+](=O)[O-])cc2)C(c2ccc(Cl)cc2)C1 (configuration not stated)	?	44.7µM*	-27.7	?	?	20.7%[2.33 µM]
Cc1ccccc1C(=O)N1Cc2cnnn2-c2ccccc2C1C#N (configuration not stated)	38.8%	-10.1%	2.1	4.1	/	/
O=C1NC(=O)C(=Cc2ccc(N3CCN(C(=O)c4ccccc4)CC3)c([N+](=O)[O-])c2)C(=O)N1	?	39.8µM*	-17.5	2.4	?	11.2µM*
O=C1C=Cc2ccccc2C1=O	/	/	/	/	39.8µM*	8.91µM*
O=C1NC(=O)C(Sc2ccccc2[N+](=O)[O-])C(=O)N1	?	28.2µM*	-9.8	20.6	50.1µM*	2.82µM*
SMILES	HP1b chromo inh	JMJD2A Tudor	CtBP-E1A inh	Six1-Eya2 inh	BAZ2B block	G9a block
Cc1ccc(N2C(=O)NC(=O)/C(=C/c3cnc(-c4ccccc4)nc3)C2=O)cc1C	-16.0%	79.4µM*	-3.1	-7.3	-1.9%	10µM*
CC1CCN(S(=O)(=O)c2ccc(NN=C(C#N)C#N)cc2)CC1	/	/	/	/	44.7µM*	?
Cc1cccc(Cc2cnc(NC(=O)c3ccc4c(c3)CC(c3ccccc3)OC4=O)s2)c1 (configuration not stated)	61.6%	6.9%	/	/	0.5%	6.3%[59 µM]
COc1ccc(N2C(=O)NC(=O)/C(=C/c3ccc([N+](=O)[O-])s3)C2=O)cc1	?	56.2µM*	/	-72.7*	39.8µM*	8.91µM*
NCC#Cc1ccccc1	/	/	/	/	/	31.0%[12.7 µM]
Cc1cc(N2CCCCC2)ccc1C=C1C(=O)N(C)C(=S)N(C)C1=O	?	?	-2.7	-12.6	35.5µM*	15.8µM*
C[C@H]1OC[C@@H](C[N+](C)(C)C)O1	9.3%	?	4.4	-17.5	-28.9%	1.58µM*
O=C1NC(=O)N(Cc2ccccc2)C(=O)/C1=C/N1CCCc2ccccc21	6.5%	?	?	-3.0	?	7.94µM*
CC1(C)N(O)C2CCCCC2N1O (configuration not stated)	47.8%	2.82µM*	-1.9	-4.9	-8.8%	8.91µM*
Cn1c(C(=O)NCCOc2ccccc2Cl)cc(=O)n(C)c1=O	52.9%	-22.8%	-5.0	-3.3	-22.0%	-11.0%[59 µM]
Cc1onc(-c2ccccc2Cl)c1C(=O)NCc1ccc2c(c1)cc(C)n2C	-9.0%	?	-23.2	-11.0	?	?
C=CCn1c(CSc2ccccc2[N+](=O)[O-])n[nH]c1=S	?	8.91µM*	-15.0	-23.0	39.8µM*	1.26µM*
O=C(CN1CCCCC1)NNC(=O)c1cccc(Br)c1	46.9%	-16.2%	-1.6	0.7	2.2%	15.0%
CCCC12CN3CC(CCC)(CN(C1)C3c1ccccn1)C2=O (configuration not stated)	33.5%	25.1µM*	-16.8	-14.5	20µM*	-0.7%[12.7 µM]
O=C1CN=C(c2ccccc2Cl)c2cc(Cl)ccc2N1Cc1cccc(Cl)c1	18.4%	-16.0%	/	/	-23.2%	-19.0%[59 µM]
O=C(CSc1nc2c([nH]c3ccccc32)c(=O)n1-c1ccccc1)c1ccccc1	11.3%[57 µM]	?	/	/	0.5%	11.6%[59 µM]
Cc1ccc2c(=O)n(-c3cccc(Cl)c3)c(=O)[nH]c2c1	40.7%	-7.5%	/	/	0.1%	?
